Inconclusive results are not listed. Calls of active or inactive are those of the source. Calls follow the shape of the dose curve; as a rule, active = well fitted activation curve with a large enough effect; inconclusive = small, poorly fitted or top-dose-only effect; inactive = no such curve, though single readings can be large or run the other way.
test: qHTS Assay for Rab9 Promoter Activators: Initial hit validation from the primary screen; conditions: Huh7 Rab9 promoter luciferase reporter, 24 h; series mostly up to 46.1 µM
Source text: NIH Chemical Genomics Center [NCGC] NIH Molecular Libraries Probe Production centers Network [MLPCN] MLPCN Grant: MH089537-01 Assay Submitter (PI): Yiannis A. Ioannou NCGC Assay Overview: Niemann Pick Type C (NPC) is a rare neurodegenerative lipidosis that is characterized by lipid storage in the endosomal/lysosomal system. Treatment modalities for this devastating disease are currently non-existent due to the severe obstacles associated with accessing the central nervous system with proteins or genes (Ioannou, 2000). We have developed a new paradigm, termed "Orphan Receptor Bypass Therapy" (ORByT), to address these disorders. This paradigm posits the existence of endogenous "suppressor" proteins whose expression can dramatically improve LSD pathogenesis. The goal is the identification/discovery of small chemical compounds that can modulate the expression of these proteins and provide a new treatment modality for these devastating disorders. One such protein whose overexpression reverses aspects of the NPC phenotype is Rab9. We have developed and optimized a cell based luciferase reporter assay in 1536 well format for the identification of up-regulators of the Rab9 promoter. This assay presents data on the validation of hits from the primary screen.
The Rab9 promoter is cloned in front of the luciferase reporter gene, therefore […] promoter activation results in luciferase expression. Frozen stock of the Rab9 promoter transfected Huh7 cells were obtained from the laboratory of Dr. Yiannis Ioannou (The Mount Sinai School of Medicine, New York, NY). Cells were propagated and maintained at NCGC in medium containing RPMI-1640 supplemented with 10% FBS, 2mM L-glutamine, and 50ug/ml penicillin/streptomycin. Cells were harvested in and plated for assays in OP-MEM I reduced-serum medium supplemented with 10% FBS. The Amplite luciferase reporter gene assay kit was purchased from ABD Bioquest and prepared/stored according to manufacturers recommendations. qHTS Assay Setup: 1.Dispensed 5ul of Huh7 cells stably expressing Rab9-luciferase at a density of 1500 cells per well 1536-well plates. 2.Incubate cells at 37C, 5% CO2, and 95% humidity for 2 hours. 3.Transferred 23nl per well of compound in DMSO solution. 4.Incubated at 37C, 5% CO2, and 95% humidity for 24 hours. 5.Dispensed 3ul per well of Amplite reagent(ABD Bioquest) per well. 6.Incubate at ambient for 10 minutes. 7.Read using the luminescence protocol on the ViewLux plate reader (Perkin Elmer).

SMILES | outcome
Cc1cccn2c(NCC3CCCO3)c(C(C)C)nc12 (stereo unspecified) | inactive
O=C1c2ccccc2C(=O)N1Cc1nc2ccccc2c(=O)n1-c1cccnc1 | inactive
COc1cccc(CCNCc2ccc(SC)cc2)c1 | inactive
CCC(=NCc1cccnc1)c1c(O)n(-c2ccccc2)c(=O)[nH]c1=O | inactive
COc1ccc(C(CC(=O)N2CCC3(CC2)OCCO3)NS(=O)(=O)c2ccc(F)cc2)cc1 (stereo unspecified) | inactive
CN1CCc2cc3c(c4c2C1Cc1ccccc1-4)OCO3 (stereo unspecified) | inactive
